Source: PubChem BioAssay
BRCA1 expr up: qHTS Assay to Identify Small Molecule Activators of BRCA1 Expression. 380,000 compounds, 1.1% hits. Potency, µM (highest dose often 46.1 µM), inactives show at the top dose activation, hits mostly activators. MCF7-BRCA1-FFLuc reporter, luminescence, 48 h; response scale: scaled: vehicle 0%, 10 µM genistein 100%; note: nearly all actives have a fitted effect of over 80% in size
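Activators of BRCA1 expression were detected as increased firefly luciferase luminescence in engineered MCF7 cells after 48 h compound incubation. Signals were scaled to genistein 10 microM as full activation.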
GLP1R cytotox: qHTS of GLP-1 Receptor Inverse Agonists: Cytotox Screen | HEK293 cAMP-luciferase reporter cells, luminescence, 24 h | Potency, µM (highest dose often 38.3 µM), without a hit: top-dose activity change, negative = inhibition, hits mostly inhibitors | 410,000 compounds, 0.13% hits;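 note: loss of luciferase light is scored as toxicity; % is set by controls: 0 for no effect and ±100 for the full control effect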
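MLSMR compounds, 24 hr on cells at 37 deg C/5% CO2; luminescence after luciferase reagent (12 min RT). Inhibition counted as the undesired cytotoxic outcome.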
GLP-1R agonist: qHTS of GLP-1 Receptor Agonists; Glucagon-like peptide 1 receptor (Homo sapiens), P43220; HEK293 GLP-1R CRE-luciferase, luminescence, 4-6 h; cells express a hypersensitive GLP-1R form; Potency, µM (doses to about 45.6 µM), inactives show at the highest dose activation, hits mostly activators; 380,000 compounds, 0.007% hits; AID 624172, 2012; note: % of control where 0% means no effect
Target sequence (P43220 whole entry, looked up): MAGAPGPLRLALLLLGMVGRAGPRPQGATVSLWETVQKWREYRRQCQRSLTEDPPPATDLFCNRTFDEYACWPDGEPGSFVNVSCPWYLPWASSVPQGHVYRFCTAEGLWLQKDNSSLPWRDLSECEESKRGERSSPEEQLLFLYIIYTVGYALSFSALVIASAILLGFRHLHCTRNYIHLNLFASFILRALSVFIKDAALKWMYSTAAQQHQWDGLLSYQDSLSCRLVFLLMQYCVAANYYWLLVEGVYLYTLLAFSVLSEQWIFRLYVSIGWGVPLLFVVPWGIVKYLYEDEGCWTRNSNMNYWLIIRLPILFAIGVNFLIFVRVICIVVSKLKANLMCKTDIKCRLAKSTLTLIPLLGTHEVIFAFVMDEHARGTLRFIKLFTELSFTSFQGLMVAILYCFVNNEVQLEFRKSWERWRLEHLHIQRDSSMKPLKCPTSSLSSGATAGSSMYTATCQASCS
GLP-1R inv ag: qHTS of GLP-1 Receptor Inverse Agonists (Inhibition Mode). Potency, µM (series often up to 38.3 µM), for inactives: at the top dose activity change, negative = inhibition, actives largely listed as inhibitors. 410,000 compounds, 1.6% hits. HEK293 GLP-1R CRE-luciferase, luminescence, 24 h; GLP-1R form is constitutively active. AID 624417, 2012; note: % is set by controls: 0 for no effect and ±100 for the full control effect; nearly all actives have a fitted effect of over 55% in size
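Constitutively active GLP-1R drives a cAMP-responsive luciferase in stably transfected HEK293 cells; test compounds are added after overnight (12 h) attachment and left 24 hr, and signal loss in luminescence marks inhibition.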
* = called active by the depositor; ? = inconclusive; nt = not tested or not shown; [ ] = dose if it differs, or a comment. In the library only some 2.6% were active in any assay of this set; here they are far more common. Calls come from the whole dose curve; as a rule, active = well fitted curve in the direction sought with a large enough effect; inconclusive = small, poorly fitted or top-dose-only effect, or another doubt; inactive = no such curve, though single readings can be large; an effect the other way counts as inactive or inconclusive. Potency is the fitted concentration of half-maximal effect.

SMILES | BRCA1 expr up | GLP1R cytotox | GLP-1R agonist | GLP-1R inv ag
CCC(Sc1nnc(-c2ccc(C)c(Cl)c2)n1CC)C(=O)Nc1nccs1 (centres undefined) | -53% | 0% | 7% | 6.3µM*
c1ccc(COc2ccc(OCCCCN3CCCC3)cc2)cc1 | 9% | -18% | -7% | 11µM*
O=C(Nc1ccccc1Br)c1ccc(OC(=S)N2CCOCC2)cc1 | 7.9µM* | 9% | 8% | 23%
Cc1nn(C(C)C(=O)NCc2ccco2)c(C)c1[N+](=O)[O-] (centres undefined) | 22% | 9% | 2% | 5%
CCC/C=N/Nc1nc2ccccc2s1 | 57% | -3% | -2% | ?
COc1ccc(Nc2cc(C)c3cc(NC(=O)c4cc(OC)cc(OC)c4)ccc3n2)cc1 | -64% | ? | -3% | ?
Cc1ccc(C(=O)N/N=C\C=C\c2ccccc2[N+](=O)[O-])cn1 | -27% | 1% | -4% | 9%
O=S(=O)(c1ccc2ccccc2c1)N1CCN(C(=S)Nc2ccc(F)cc2)CC1 | -69% | -14% | -3% | ?
COc1ccc(-n2c(=O)c3c4c(sc3n(Cc3ccc(C)cc3C)c2=O)CCC4)c(OC)c1 | nt | 11% | nt | -2%
CC(N=c1ccccn1C(=O)Nc1ccc(Cl)cc1)c1ccco1 (centres undefined) | 10µM* | -10% | -1% | ?
CCOc1ccc(NS(=O)(=O)c2cccc(C(=O)N3CCN(C/C=C/c4ccccc4)CC3)c2)cc1 | -76% | -29% | -11% | 10µM*
CC(C)CNC(=O)COC(=O)c1c2c(nc3ccccc13)/C(=C/c1cccs1)CC2 | -7% | -9%[1.53 µM] | -1% | ?
O=C(Nc1ccc(NC(=O)C2CC2)cc1)c1ccco1 | 3.2µM* | 12% | 1% | 5%
CCn1nc(C)c2c(-c3ccccc3)cc(=O)n(C(C)C(=O)Nc3cccc(F)c3)c21 (centres undefined) | nt | 0% | nt | 7.9µM*
CCc1nc(Nc2ccc(F)c(Cl)c2)c2c3c(sc2n1)CCCC3 | 0% | 1% | 12% | 7%
O=C(NCc1ccccc1)c1noc2c1CCCC2 | -40% | -29% | -7% | -26%
Cc1cc(-c2nn(-c3ccccc3F)cc2CNCCc2cnc[nH]2)c(C)s1 | -17% | -9% | 9% | -21%
Cc1cc(C(=O)Nc2ccc3c(c2)OCO3)no1 | 74% | 1% | -2% | ?
c1ccc(Oc2cc(-c3ccccc3)nc(-c3ccccc3)n2)cc1 | -13% | 6% | -15% | 3%
O=C(O)c1cccc(NC(=S)NC(=O)c2ccc(-c3ccc(Cl)cc3)o2)c1 | 11µM* | -7% | 0% | 47%
O=C(CSc1ccccc1)N1CCc2c([nH]c3ccccc23)C1c1ccc(F)cc1 (centres undefined) | nt | -6% | nt | ?
Oc1cccc(Nc2nc(N3CCOCC3)nc(N3CCOCC3)n2)c1 | -68% | 7% | 1% | ?
CNc1oc(-c2cccs2)nc1C#N | 0% | 5% | 14% | 0%
CCC1CN(C(=O)NCc2cccc(OC)c2)c2ccccc2O1 (centres undefined) | -10% | 21% | 1% | ?
CN(Cc1ccccc1)S(=O)(=O)c1ccc(NC(=S)NC(=O)C(C)(C)C)cc1 | -19% | -2% | -2% | ?
SMILES | BRCA1 expr up | GLP1R cytotox | GLP-1R agonist | GLP-1R inv ag
COc1ccc(Nc2c3c(nc4ccccc24)CCC3)cc1 | -75% | 7.9µM* | 4% | 1.8µM*
Cc1ccccc1-c1nc(-c2ccccn2)no1 | -81% | -5% | -8% | ?
Clc1ccccc1OCCn1nnc2ccccc21 | 11µM* | -8% | -2% | -17%
CN(c1ccccc1)C(CNS(=O)(=O)c1ccccc1)c1ccccc1 (centres undefined) | nt | 8% | nt | ?
CCN(CC)c1ccc(C=Nc2ccc(OC)c(S(=O)(=O)N3CCOCC3)c2)c(O)c1 | 11% | 2% | 2% | 9%
C/C(CCc1oc2ccc(Cl)cc2c1-c1ccc(C)o1)=N\O | -4% | -4% | 1% | ?
COc1ccc(CNC(=O)C(c2ccc(C)o2)N(Cc2cccs2)C(=O)Cc2cccs2)cc1 (centres undefined) | -39% | ? | -6% | 8.9µM*
CC1(C)CC(NS(=O)(=O)c2ccc(C(C)(C)C)cc2)CC(C)(C)N1 | -20% | -14% | 3% | 3.5µM*
COc1ccc(NC(=O)Cn2c(=O)n(CC3CCCO3)c(=O)c3ccccc32)cc1 (centres undefined) | -8% | -9% | 0% | -2%
OC1CCN(c2cc(-c3ccccc3)nc3cc(-c4ccc(F)cc4)nn23)CC1 | -6% | -1% | 20% | ?
Fc1ccc(Nc2nc(SCc3cccc(F)c3)nc3ccccc23)cc1 | nt | -15% | nt | ?
CCOc1ccc(-n2cc(-c3ccccc3)c3c(NCc4ccc(F)cc4)ncnc32)cc1 | nt | -3% | nt | 1.4µM*
CCOC(=O)CC(=O)CSc1ncnc2c1cnn2-c1ccccc1 | 6.3µM* | -7% | -8% | 40%
COc1ccc(CN2CCN(Cc3ccc(C(F)(F)F)cc3)CC2)c(OC)c1 | -42% | -17% | 19% | 11µM*
Cc1ccc(-n2ncc(C(=O)NCCc3ccsc3)c2C2CCN(C(=O)OC(C)(C)C)CC2)cc1C | nt | 0% | nt | -2%
CC(C)(C)c1ccc(C(=O)NCCc2ccccc2)cc1 | 17% | 1% | -4% | ?
CC(NC(=O)c1ccco1)c1nc(-c2ccc(C(C)(C)C)cc2)no1 (centres undefined) | 9% | -21% | 19% | 10µM*
O=C(NC1CCCC1)c1cccc(Oc2ccccc2)c1 | 67% | -3% | 21% | 10µM*
CC(NC(=O)c1cc(COc2ccc(-n3cncn3)cc2)on1)c1ccc(F)cc1 (centres undefined) | 13µM* | -18% | -2% | -17%
Brc1ccc2c(c1)C(C1=NCCN1)c1ccccc1CS2 (centres undefined) | 0% | -6% | -3% | 1.4µM*
Cc1ccnc2nc(C(=O)OCC(=O)Nc3ccc([N+](=O)[O-])cc3Br)nn12 | 1% | -21% | -15% | -1%
Cn1c(/C=C/c2ccc(Br)cc2)c([N+](=O)[O-])c(=O)n(C)c1=O | -81% | ? | 0% | 4.5µM*
C=CCN1C(=O)C(Cc2ccccc2)S/C1=N/N=C/c1cccs1 (centres undefined) | -6% | 12% | 7% | 11µM*
Cc1cc(NC(=O)c2ccc(Cl)cc2)no1 | 4µM* | -12% | -8% | -1%
CCn1c(C)c(C)c2cc(C(=O)NCc3ccc(OC)cc3OC)ccc21 | nt | -11% | nt | -9%
O=C(Nc1ccc2c(c1)OCCO2)c1ccc(Br)s1 | ? | ? | -13% | 10µM*
CCc1ccccc1-n1nnnc1SCC(=O)Nc1ccc(N2CCN(C)CC2)cc1 | -34% | -8% | 7% | 1.8µM*
O=C(NC1=NCCS1)c1ccc(Br)s1 | 3.2µM* | 1% | 3% | 1%
